Consider five molecules from PubChem BioAssay.

A word on the viability: it is a read-out of living cells in per cent, often relative to untreated cells. The term inhibition denotes the drop in the measured response relative to a control, in per cent.

The nature of test [1]: reducers of endogenous Her2 protein level, primary screen, SKBR3 breast tumor cells, AlphaScreen, ATP viability (AID 461;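 active = Her2 level under about 52% in both replicate screens, with viability over 70% of control, limit read from the data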;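 for Her2 level: lower value means less Her2 protein in the cells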;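 for viability: percent of carrier control wells set as 100% viability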). Conditions: 18-24 h, measured here: SKBR3 viability, ATP luminescence, at 10 µM. In general terms: In Alpha technology, singlet oxygen from a donor bead excites a nearby acceptor bead.
Test [2] concerns the target Receptor tyrosine-protein kinase erbB-2 (Homo sapiens) (UniProt P04626). The test is described as above. As to conditions: 18-24 h, at 10 µM, stronger effect = lower value.
Test [3] is described as follows: SK-BR-3 cell growth inhibitors, pilot screen, 24 h, human (AID 572;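 active = viability at or below 10% of carrier control in both of two separate runs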;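 note: compound exposure lasted between 18 and 24 h rather than exactly 24 h; 100% = carrier-treated control wells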). As to conditions: SK-BR-3 viability, CellTiter-Glo luminescence, at 10 µM, stronger effect = lower value.
A short description of test [4]: HUVEC growth inhibition – cell-based, human, primary screen (AID 575;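 active = viability at or below 30% in both replicate assays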;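 note: 100% = median of untreated cell wells with 0.1% DMSO on each plate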). Conditions: HUVEC proliferation, CellTiter-Glo luminescence, 72 h; at 10 µM; stronger effect = lower value. A general note: Cellular ATP, detected with luciferase, serves as a proxy for viable cell number.
A short description of test [5]: growth inhibitors of H69AR lung tumor, primary screen, human, duplicate replicates (AID 580).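 Note: 100% = mean luminescence of untreated wells and 0% = no signal.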 As to conditions: H69AR lung tumor cells viability, ATP luminescence, 72 h; at 10 µM; stronger effect = lower value.
Test [6] can be described thus: reversal of MRP1-mediated doxorubicin resistance, pilot screen, H69AR cells, doxorubicin co-treatment (AID 601;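 active = viability loss from added drug above about 55%, and viability with drug at most 40%, in both replicates, limit read from the data, passing the limit was not always enough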). Conditions: CellTiter-Glo, 72 h, at 10 µM; for differential viability (reversal): stronger effect = higher value.
Test [7] in a line: 384-well plate pilot, post-Golgi transport modulator project, inhibition of yeast transport mutant growth (AID 636; in the data active = inhibition above about 31%). Conditions: absorbance 615 nm, about 18 h, stronger effect = higher value.
Test [8] can be described thus: growth suppression of yeast trafficking mutant, preliminary HTS, modulators of trafficking downstream of Golgi apparatus project, 1536-format plate, OD 615 nm (AID 637; in the data active = inhibition above about 30%). Conditions: yeast transport mutant growth, absorbance 615 nm, 18 h; stronger effect = higher value.
Test [9] can be described thus: OD615 S. cerevisiae growth inhibition, permissive medium, pilot counter-assay, permissive growth control for S. cerevisiae lifespan shortening project (AID 705;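 active = growth inhibition above 25% in both replicates, a cutoff set 3 SD above the mean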). Conditions: OD615, 24 h, at 10 µM, stronger effect = higher value.
Test [10] is described as follows: Restrictive medium S. cerevisiae growth inhibition, OD615, pilot screen of yeast lifespan reduction project, restrictive growth control (AID 706;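 active = growth inhibition above a set limit, 3 SD over mean compound inhibition, in both replicates, cut at about 43% in these data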;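 note: modified DeaD lifespan yeast strain shifted to restrictive glucose medium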). Conditions: OD615, 48 h, at 10 µM, stronger effect = higher value.
Test [11] can be described thus: viability gain of MRP-1-high H69AR cells under doxorubicin, pilot screen, MRP-1 activator project, CellTiter-Glo, duplicate (AID 807;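 active = viability increase at or above a cutoff of the median across tested compounds plus 3 SD, cut at about 8.5% in these data, passing the limit was not always enough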;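 note: compound pretreatment 18-22 h then 72 h combined with doxorubicin; 0% = doxorubicin alone and 100% = vehicle without doxorubicin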). Conditions: H69AR viability with doxorubicin, CellTiter-Glo luminescence; at 10 µM; stronger effect = higher value.
Test [12] in a line: growth suppression of beta-catenin knockout HCT116, pilot screen, human colon tumor cells (AID 823;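 active = cell viability at or below a set limit in both duplicate runs, the limit being the all-compound median minus 4 SD, cut at about 23% in these data, passing the limit was not always enough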;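 note: 0% = wells killed by 20 µM Hyamine and 100% = untreated DMSO cell wells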). Conditions: CellTiter-Glo, 60 h, at 10 µM, stronger effect = lower value.
Test [13] can be described thus: growth suppression of PTEN-deleted HCT116, pilot screen, cell-based, HCT116 clonal line, CellTiter-Glo (AID 824;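 active = viability at or below 27.92% in each of two runs, the all-compound median minus 4 SD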;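 note: 0% = 20 µM Hyamine control and 100% = vehicle cell control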). Conditions: 60 h, at 10 µM, stronger effect = lower value.
The nature of test [14]: inhibitors of the yeast RAM network, pilot screen, dse1pr::URA3 reporter, 5-FOA selection (AID 869;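 active = inhibition over a set limit, the all-compound mean plus 3 SD, in both replicate runs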;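 note: 0% = DMSO wells with no growth and 100% = 10 µM 1-NA-PP1 with full growth; RAM network block rescues cells from 5-FOA so hits raise OD615 growth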). Conditions: S. cerevisiae dse1pr::URA3 5-FOA growth, OD615, 2 d; at 10 µM; stronger effect = higher value; strain carries analog-sensitive mutant Cbk1 kinase.
A short description of test [15]: RAM signaling pathway blockade in yeast – S. cerevisiae, Pdr1DBD-CYC8 efflux-inhibited sensitized strain, primary screen (AID 1298;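 active = RAM network inhibition above 8.4% in each of two replicates, 3 SD over the compound average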;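 note: 0% = DMSO untreated cells without growth and 100% = 10 µM 1-NA-PP1 full growth; higher means more yeast growth rescued from 5-FOA killing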). Conditions: S. cerevisiae cbk1-as DSE1-URA3 strain, 5-FOA growth OD615, 2 d; at 50 µM; stronger effect = higher value.
The mark [16] stands for this setting: H69AR cells + 2 uM doxorubicin, measured here: viability with 2 uM doxorubicin, stronger effect = lower value.
[17] abbreviates: H69AR cells, compound alone cytotoxicity.

Records with an inconclusive call do not appear. The source made the active and inactive calls.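 Rule for the calls, unless noted: active = viability at or under a set limit in both replicates, limit being median viability minus 3 SD (cut at about 48% in these data, passing the limit was not always enough); inconclusive = at or under the limit in just one replicate; inactive = at or above the limit in both replicates.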

Sequence of Receptor tyrosine-protein kinase erbB-2 (Homo sapiens) (P04626 whole entry, looked up): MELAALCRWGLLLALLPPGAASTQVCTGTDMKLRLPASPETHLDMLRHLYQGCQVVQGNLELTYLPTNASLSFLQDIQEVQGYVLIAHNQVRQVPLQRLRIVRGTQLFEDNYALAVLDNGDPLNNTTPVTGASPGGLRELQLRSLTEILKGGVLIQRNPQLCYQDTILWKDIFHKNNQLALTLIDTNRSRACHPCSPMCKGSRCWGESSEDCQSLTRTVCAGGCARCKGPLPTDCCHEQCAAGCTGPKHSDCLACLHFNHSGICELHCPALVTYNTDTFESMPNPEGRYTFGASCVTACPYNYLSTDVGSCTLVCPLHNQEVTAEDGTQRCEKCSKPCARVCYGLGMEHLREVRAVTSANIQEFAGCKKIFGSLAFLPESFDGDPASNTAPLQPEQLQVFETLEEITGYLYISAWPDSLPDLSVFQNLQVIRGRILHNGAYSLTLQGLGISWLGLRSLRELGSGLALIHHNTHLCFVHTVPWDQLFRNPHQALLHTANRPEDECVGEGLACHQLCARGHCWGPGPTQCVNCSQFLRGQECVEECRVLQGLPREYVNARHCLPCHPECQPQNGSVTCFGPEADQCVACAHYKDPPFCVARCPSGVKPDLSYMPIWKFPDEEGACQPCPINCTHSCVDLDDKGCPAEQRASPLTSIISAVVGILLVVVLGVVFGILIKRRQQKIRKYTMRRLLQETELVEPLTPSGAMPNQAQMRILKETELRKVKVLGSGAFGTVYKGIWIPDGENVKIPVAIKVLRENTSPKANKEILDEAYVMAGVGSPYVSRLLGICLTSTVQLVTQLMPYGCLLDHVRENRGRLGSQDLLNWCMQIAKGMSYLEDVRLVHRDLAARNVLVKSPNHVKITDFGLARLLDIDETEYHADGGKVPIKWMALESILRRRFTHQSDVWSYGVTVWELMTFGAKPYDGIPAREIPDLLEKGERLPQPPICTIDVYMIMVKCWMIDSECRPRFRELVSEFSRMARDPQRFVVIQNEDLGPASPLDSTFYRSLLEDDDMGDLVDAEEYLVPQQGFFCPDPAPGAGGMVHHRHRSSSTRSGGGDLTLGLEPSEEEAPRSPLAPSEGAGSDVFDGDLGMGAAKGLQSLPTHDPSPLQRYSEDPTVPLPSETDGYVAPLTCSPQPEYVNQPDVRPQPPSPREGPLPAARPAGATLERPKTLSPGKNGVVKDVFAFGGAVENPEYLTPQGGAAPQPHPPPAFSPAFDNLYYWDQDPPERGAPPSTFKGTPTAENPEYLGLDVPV

For the molecule `Cc1ccc(-c2cc(C(F)(F)F)n3nc(C(=O)N4CCCC4)cc3n2)cc1`, the viability in test [1] is 101%; in [3] it was 101% (inactive); in [4], 108% (inactive); in test [5], 111% (inactive); in test [6] (setting [16]), 100%; in [6] (setting [17]) it was 111%. Further, the viability was 96.9% (inactive) in [12] and 89% (inactive) in [13]. Further, in [2], the Her2 level is 84.5% (inactive). Moreover, the differential viability (reversal) in [6] (H69AR cells + 2 uM doxorubicin) is 11.3% (inactive). Moreover, the values for the inhibition in [7], in test [8] and in test [14] were -0.68% (inactive), 3.65% (inactive) and 1.95% (inactive), respectively. The results for the growth inhibition in test [9] and in test [10] were -13.3% (inactive) and 1.45% (inactive), respectively. Also, the viability increase in test [11] was -2.2% (inactive). For the same molecule, the RAM network inhibition in [15] was 4.14% (inactive).
With `CC1NC2(C(=O)N(Cc3ccccc3)c3ccccc32)C2C(=O)N(c3ccccc3)C(=O)C12` (stereo not given), the viability in test [1] was 120%; in test [3] it was 120% (inactive); in test [4] it was 95.5% (inactive); in [5], 93.5% (inactive); in test [6] (setting [16]), 92.9%; in test [6] (setting [17]) it was 93.5%. The figures for the viability in test [12] and in test [13] were 97.1% (inactive) and 104% (inactive), respectively. Moreover, in test [2], the Her2 level was 100% (inactive). Besides, in test [6] (H69AR cells + 2 uM doxorubicin), the differential viability (reversal) is 0.575% (inactive). The inhibition in [7] was -4.13% (inactive); in [8], 1% (inactive); in test [14], 0.29% (inactive). The growth inhibition in test [9] was -5.06% (inactive); in [10] it was -14.4% (inactive). In addition, in test [11], the viability increase was 1.77% (inactive). Moreover, the RAM network inhibition in test [15] is 3.53% (inactive).
Regarding `COc1ccc(CCNC(=O)c2cc3sc(Cl)cc3n2C)cc1OC`, the viability was 89.5% in test [1]; 89.5% (inactive) in test [3]; 98.3% (inactive) in test [4]; 90.7% (inactive) in [5]; 94.6% in test [6] (setting [16]); 90.7% in test [6] (setting [17]). Moreover, the viability in [12] was 65.2% (inactive); in test [13], 77.3% (inactive). In addition, the Her2 level in test [2] was 94% (inactive). For the same molecule, in [6] (H69AR cells + 2 uM doxorubicin), the differential viability (reversal) is -3.9% (inactive). In addition, the inhibition is -3.59% (inactive) in [7], -8% (inactive) in [8] and 0.605% (inactive) in test [14]. Also, the values for the growth inhibition in test [9] and in test [10] were -5.07% (inactive) and 12.9% (inactive), respectively. Moreover, in test [11], the viability increase is 3.32% (inactive). Besides, in [15], the RAM network inhibition was 1.25% (inactive).
In the case of `CC(C)c1nnc(NC(=O)c2ccc(N3C(=O)CCC3=O)cc2)s1`, the viability is 91.5% in test [1]; 91.5% (inactive) in test [3]; 100% (inactive) in [4]; 92.5% (inactive) in test [5]; 94.3% in [6] (setting [16]); 92.5% in [6] (setting [17]). Moreover, the values for the viability in [12] and in test [13] were 101% (inactive) and 95.3% (inactive), respectively. Further, the Her2 level in test [2] is 89.5% (inactive). Moreover, the differential viability (reversal) in [6] (H69AR cells + 2 uM doxorubicin) is -1.78% (inactive). The figures for the inhibition in test [7], in test [8] and in test [14] were -3.33% (inactive), -0.67% (inactive) and 1.46% (inactive), respectively. For the same molecule, the growth inhibition in test [9] is -2.77% (inactive); in [10], -18.5% (inactive). Also, the viability increase in test [11] is -4.79% (inactive). Further, the RAM network inhibition in [15] was 3.77% (inactive).
As for `COC(=O)C1=C(C)Nc2ncnn2C1c1ccc(C)o1` (stereo not given), the viability in [1] was 103%; in test [3], 103% (inactive); in test [4], 94.5% (inactive); in [5] it was 91.7% (inactive); in [6] (setting [16]) it was 84.2%; in test [6] (setting [17]), 91.7%. In addition, the values for the viability in [12] and in test [13] were 107% (inactive) and 101% (inactive), respectively. Also, the Her2 level in test [2] is 119% (inactive). Also, the differential viability (reversal) in test [6] (H69AR cells + 2 uM doxorubicin) is 7.49% (inactive). Also, the inhibition in [7] is 0.27% (inactive); in test [8], 4.67% (inactive); in test [14], 2.39% (inactive). In addition, the results for the growth inhibition in [9] and in test [10] were -16.6% (inactive) and -18.4% (inactive), respectively. For the same molecule, the viability increase in [11] was -1.12% (inactive). Besides, the RAM network inhibition in test [15] was -1% (inactive).
